HIV RNase H inh-1: inhibitors of HIV-1 reverse transcriptase RNase H | RT-RNase H RNA/DNA duplex cleavage, fluorescence | inhibition, % at 10 µM | actives 1.9% (n = 65,000) | AID 565; in the data active means inhibition above about 50%
HIV RNase H inh-2: confirmation of HIV-1 reverse transcriptase RNase H inhibitors; shares compounds with HIV RNase H inh-1; Recombinant RT RNase H, fluorescent RNA/DNA duplex cleavage; inhibition, % at 10 µM; actives 39% (n = 1,000); in the data active means inhibition above about 48%; inconclusive means no clear call, values can overlap the other calls
Active calls of the source: *. This excerpt belongs to a sample that is enriched for hits.

What do the screens show for `c1ccc2c(c1)oc1c(N3CCN(Cc4ccc5c(c4)OCO5)CC3)ncnc12`?
HIV RNase H inh-1: -9

Results for Cc1cc(NC(=O)c2cc(-c3cccs3)on2)no1 ?
HIV RNase H inh-1: 39

How did O=S(=O)(NC1CCCC1)c1cccc(S(=O)(=O)N2CCC(n3nnc4ccccc43)CC2)c1 do in these assays?
HIV RNase H inh-1: 3

Results for CCOC(=O)C1CCN(C(=O)CCCCn2c(=O)[nH]c3ccccc3c2=O)CC1 ?
HIV RNase H inh-1: -7

What do the screens show for `Cc1noc(C)c1C(=O)Nc1sc(C)c(C)c1C#N`?
HIV RNase H inh-1: -2

How did CCCNC(=O)c1c(N)n(-c2cccc(OC)c2)c2nc3ccccc3nc12 do in these assays?
HIV RNase H inh-1: -7

Results for CCC(C)(C)NC(=O)C(c1cccc(OC)c1)N(C(=O)c1ccn[nH]1)c1cccc(OC)c1 (configuration not stated) ?
HIV RNase H inh-1: 3

Results for CSc1nc(C)cc(OCCNS(=O)(=O)c2cc(C)ccc2C)n1 ?
HIV RNase H inh-1: 0

What do the screens show for `Cc1nc2sc3c(c2c(=O)[nH]1)CCC3`?
HIV RNase H inh-1: -8

Results for O=C(NCc1ccco1)c1c2c(nc3ccccc13)CCC2 ?
HIV RNase H inh-1: 65*; HIV RNase H inh-2: 22

Results for O=C(Nc1cccnc1)c1cnc2ccccc2n1 ?
HIV RNase H inh-1: -10

Results for COC(=O)Cn1c(CN2CCOCC2)nc2c1c(=O)[nH]c(=O)n2C ?
HIV RNase H inh-1: -2

What do the screens show for `COc1ccc(OC)c(C2CC(=O)N3CN(c4cccc(Cl)c4)CSC3=C2C#N)c1` (configuration not stated)?
HIV RNase H inh-1: -8

Results for O=C1C2ON(c3ccccc3)C(c3cccnc3)C2C(=O)N1c1ccccc1 (configuration not stated) ?
HIV RNase H inh-1: 3

Results for Cc1ccc(NC(=O)COS(=O)c2ccc(C)cc2)cc1 (configuration not stated) ?
HIV RNase H inh-1: -4

What do the screens show for `COc1cccc(OC)c1-c1nn2c(-c3ccccc3Cl)nnc2s1`?
HIV RNase H inh-1: 31

What do the screens show for `O=C1CC(c2ccccc2)Cc2nc(N3CCc4ccccc43)ncc21` (configuration not stated)?
HIV RNase H inh-1: 78*; HIV RNase H inh-2: 94*

How did O=C(Cn1c(=O)n(Cc2ccco2)c(=O)c2c3c(sc21)CCCC3)Nc1ccccc1 do in these assays?
HIV RNase H inh-1: 22

What do the screens show for `O=C(Cc1cc(=O)[nH]c(=O)[nH]1)N1CCC(Cc2ccccc2)CC1`?
HIV RNase H inh-1: -5

What do the screens show for `O=C(NCCCN1CCc2ccccc2C1)C1CCN(S(=O)(=O)N2CCCC2)CC1`?
HIV RNase H inh-1: -13

How did O=C(NCCCc1ccccc1)c1cnc2n(c1=O)CCS2 do in these assays?
HIV RNase H inh-1: 72*; HIV RNase H inh-2: 32

How did CCOC(=O)C1=C(C)NC(=O)C1CC(=O)Nc1ccccc1 (configuration not stated) do in these assays?
HIV RNase H inh-1: -3

How did Cc1cc(C)nc(SCC2COc3ccccc3O2)n1 (configuration not stated) do in these assays?
HIV RNase H inh-1: -85

What do the screens show for `O=C(NC(=O)c1ccc(Cl)cc1)Nc1cc(N2CCCCC2)ncn1`?
HIV RNase H inh-1: 75*; HIV RNase H inh-2: 99*

How did O=C(CSc1nc2c(c(=O)[nH]1)CCC2)Nc1cccc(Cl)c1 do in these assays?
HIV RNase H inh-1: 87*; HIV RNase H inh-2: 38

Results for CC1(C)C(=O)C2(CCCC2)C(=O)OC1c1ccco1 (configuration not stated) ?
HIV RNase H inh-1: -4

What do the screens show for `CC(=O)c1ccc(C#CC(C)(C)O)s1`?
HIV RNase H inh-1: -10

Results for CC(C)[C@@]1(NC(=O)[C@@H]2C[C@@H]3c4cccc5[nH]cc(c45)C[C@H]3N(C)C2)O[C@@]2(O)[C@@H]3CCCN3C(=O)[C@H](Cc3ccccc3)N2C1=O ?
HIV RNase H inh-1: -29

What do the screens show for `COc1ccc(OC)c(C(c2nnnn2CCC(C)C)N2CCN(C(=O)c3ccco3)CC2)c1` (configuration not stated)?
HIV RNase H inh-1: 2

How did COc1ccc(OC)c(C2CC(=O)N3CN(c4ccccc4F)CSC3=C2C#N)c1 (configuration not stated) do in these assays?
HIV RNase H inh-1: 27

Results for CCOC(=O)CCS(=O)(=O)c1nc(-c2ccccc2)cc(C(F)(F)F)n1 ?
HIV RNase H inh-1: 22

How did O=C(NCc1ccccc1)c1cnc2n(c1=O)CCS2 do in these assays?
HIV RNase H inh-1: 0

Results for CCOC(=O)CS(=O)(=O)c1nc(-c2ccccc2)cc(C(F)(F)F)n1 ?
HIV RNase H inh-1: 20

What do the screens show for `Cc1ccc(C2Nc3ccccc3C(=O)N2Cc2ccco2)cc1` (configuration not stated)?
HIV RNase H inh-1: 9

What do the screens show for `COc1cc2c(cc1OC)C(c1ccccc1O)N(C1CC(=O)N(c3ccccc3)C1=O)CC2` (configuration not stated)?
HIV RNase H inh-1: 8

How did CC1(c2ccco2)NC(=O)NC1=O (configuration not stated) do in these assays?
HIV RNase H inh-1: -8

Results for CC(C)Cn1c(N)c(C(=O)COC(=O)c2cc(-c3ccco3)nc3ccccc23)c(=O)n(C)c1=O ?
HIV RNase H inh-1: 86*; HIV RNase H inh-2: inconclusive

What do the screens show for `CCCCCCn1c(CN2CCN(C(=O)OCC)CC2)nc2c1c(=O)n(C)c(=O)n2C`?
HIV RNase H inh-1: 1

Results for C=C1Cn2c(nnc2-c2ccc(Cl)cc2)S1 ?
HIV RNase H inh-1: -10

What do the screens show for `COCc1cc(C2SCC(=O)Nc3c2c(=O)[nH]n3C(C)C)ccc1OC` (configuration not stated)?
HIV RNase H inh-1: 5

How did N#Cc1ccsc1NC(=O)c1ccccn1 do in these assays?
HIV RNase H inh-1: -9

Results for CCOC(=O)c1cc(-c2nnc(-c3ccc(Cl)cc3)o2)c(C)nc1C ?
HIV RNase H inh-1: 10

What do the screens show for `CCS(=O)(=O)NCC(c1cccnc1)N1CCN(c2ccccc2F)CC1` (configuration not stated)?
HIV RNase H inh-1: -15

Results for COc1ccc(-c2nc(CSCC(=O)N3CCN(C4CCCCC4)CC3)c(C)o2)cc1OC ?
HIV RNase H inh-1: -11

Results for O=C(CCn1c(=O)oc2ccccc21)NCCN1CCOCC1 ?
HIV RNase H inh-1: -8

How did O=C(CSc1nnc(NC(=O)c2ccco2)s1)NC1CCCCC1 do in these assays?
HIV RNase H inh-1: 6

Results for CCOc1ccc2[nH]c(=O)c(C(c3nnnn3Cc3ccco3)N3CCCC(C)C3)cc2c1 (configuration not stated) ?
HIV RNase H inh-1: 24

How did COc1cccc(-c2nnc3n2N=C(c2cccc(Br)c2)CS3)c1 do in these assays?
HIV RNase H inh-1: 54*; HIV RNase H inh-2: inconclusive

What do the screens show for `C1=C(c2ccc(-c3ccccc3)cc2)Nc2ncnn2C1c1ccco1` (configuration not stated)?
HIV RNase H inh-1: 90*; HIV RNase H inh-2: 52*

Results for O=C(CN1C(=O)c2ccccc2C1=O)OCN1C(=O)c2ccccc2C1=O ?
HIV RNase H inh-1: -10

Results for Nc1ccc(Cl)cc1/C(=N/O)c1ccccc1 ?
HIV RNase H inh-1: -10

How did O=C(Sc1nnnn1C1CCCCC1)c1cccs1 do in these assays?
HIV RNase H inh-1: 62*; HIV RNase H inh-2: 40

How did CC1CN(C(=O)c2cccs2)CCN1C(=O)c1cccs1 (configuration not stated) do in these assays?
HIV RNase H inh-1: -6

How did O=C(NCc1cccs1)c1ccccc1C(=O)NCc1cccs1 do in these assays?
HIV RNase H inh-1: -1

What do the screens show for `C[C@@H]1C[C@H]2[C@@H]3CCC4=CC(=O)C=C[C@]4(C)[C@@]3(F)[C@@H](O)C[C@]2(C)[C@H]1C(=O)CO`?
HIV RNase H inh-1: 2

Compound activity (PubChem)
